# Source: PubChem BioAssay AID1942 (Johns Hopkins Ion Channel Center, 2009)
# The campaign covered roughly 2,400 compounds. About 580 (24%) were called active.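 How the source made its calls: active means activity change at or above the mean plus 3 SD of buffer wells without dofetilide, per plate; inactive means the rest.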 A selection follows.
# Target: Potassium voltage-gated channel subfamily KQT member 2 (Rattus norvegicus) (UniProt O88943)
# Assay: KCNQ2 potentiation in CHO cells – cell-based, FluxOR thallium flux, counter-screen for hERG block protector project, confirmation (AID 1942);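 further: normalized value minus buffer-control mean plus three SD of buffer wells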
# Conditions: FluxOR thallium flux fluorescence, at 10 µM, hits give high values
# Potassium voltage-gated channel subfamily KQT member 2 (Rattus norvegicus), sequence (O88943 whole entry, looked up): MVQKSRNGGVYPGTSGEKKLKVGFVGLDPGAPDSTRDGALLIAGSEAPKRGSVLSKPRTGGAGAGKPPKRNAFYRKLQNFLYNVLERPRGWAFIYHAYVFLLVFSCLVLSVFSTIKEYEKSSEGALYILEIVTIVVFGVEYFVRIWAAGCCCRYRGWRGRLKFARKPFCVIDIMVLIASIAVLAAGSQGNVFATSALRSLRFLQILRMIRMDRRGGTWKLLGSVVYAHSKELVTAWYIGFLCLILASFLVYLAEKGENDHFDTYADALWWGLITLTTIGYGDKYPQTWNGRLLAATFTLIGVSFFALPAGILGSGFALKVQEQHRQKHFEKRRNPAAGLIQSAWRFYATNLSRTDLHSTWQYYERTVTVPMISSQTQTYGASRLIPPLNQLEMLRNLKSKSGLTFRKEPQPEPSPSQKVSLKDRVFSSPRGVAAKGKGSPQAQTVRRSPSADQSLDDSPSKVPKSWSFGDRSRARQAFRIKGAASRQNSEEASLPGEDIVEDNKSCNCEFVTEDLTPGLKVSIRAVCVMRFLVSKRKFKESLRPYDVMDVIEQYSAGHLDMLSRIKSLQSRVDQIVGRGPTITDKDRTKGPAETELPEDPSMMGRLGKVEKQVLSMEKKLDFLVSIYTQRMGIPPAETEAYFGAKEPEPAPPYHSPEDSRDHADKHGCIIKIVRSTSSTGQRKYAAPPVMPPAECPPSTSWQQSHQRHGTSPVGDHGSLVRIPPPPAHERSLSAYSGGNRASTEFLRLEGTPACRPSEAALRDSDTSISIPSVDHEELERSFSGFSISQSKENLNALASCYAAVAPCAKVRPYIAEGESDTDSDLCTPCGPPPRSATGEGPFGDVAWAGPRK
row,Structure (SMILES),"activity change, less the hit threshold"
1,Nc1ccc2nc(-c3cccs3)[nH]c2c1,-8.8% (inactive)
2,O=C1CCCN1C(=O)COc1ccccc1[N+](=O)[O-],-15.5% (inactive)
3,COc1ccc(-c2cn3nc(SCC(=O)NC4CCCCC4)ccc3n2)cc1,-7.9% (inactive)
4,O=C(Nc1nnc(-c2ccc3c(c2)CCCC3)o1)c1ccc(Cl)cc1Cl,30.2% (active)
5,COCCn1cnc2c1c(=O)n(CC#N)c(=O)n2Cc1ccccc1,-22% (inactive)
6,S=c1[nH]cnc2scc(-c3ccc(Br)cc3)c12,4.9% (active)
7,O=C(O)c1c2c(nc3ccccc13)/C(=C/c1cccc([N+](=O)[O-])c1)CCC2,-21% (inactive)
8,CCOc1ccc(S(=O)(=O)Nc2nc3ccccc3nc2-n2ccc(=NC(=O)c3cccs3)cc2)cc1,-21.1% (inactive)
9,O=C(CCCOc1ccc(Cl)cc1Cl)Nc1ccccc1C(=O)O,-39.2% (inactive)
10,CCCCCCC1CCC(C(=O)N2CCOCC2)CC1 (stereo unspecified),5.9% (active)
11,Cc1cccc(NC(=S)c2nc3ccccc3s2)c1,-23.6% (inactive)
12,CCc1ccc(C(C)NC(=O)C2CCCC2)cc1 (stereo unspecified),14.8% (active)
13,O=C(NC(=S)Nc1ccc(C(F)(F)F)cc1)c1csnn1,87% (active)
14,CCn1c(=O)c(-[n+]2ccccc2)c(O)c2ccccc21,-27.1% (inactive)
15,CCCCCC/C(C)=C1/SC(=S)NC1=O,71.1% (active)
16,O=[N+]([O-])c1ccc(Cl)c(/C=N/Nc2nc(N3CCOCC3)nc(N3CCOCC3)n2)c1,-7.2% (inactive)
17,Cc1ccc2c(c1)c1nnc(SCC(=O)Nc3ccc(N(C)C)cc3)nc1n2CC(=O)O,-16.6% (inactive)
18,Cn1nnnc1SCC(=O)NC1CCCc2ccccc21 (stereo unspecified),-30.8% (inactive)
19,CC(=O)Nc1ccccc1NC(=O)C/C(C)=N/NC(=O)c1ccc([N+](=O)[O-])c(Cl)c1,-19% (inactive)
20,Cc1onc(-c2ccccc2)c1C(=O)NC(=S)Nc1sc2c(c1C#N)CCCC2,-12.6% (inactive)
21,S=C(N/N=C/c1ccccc1Cl)Nc1cccc(Cl)c1Cl,8.6% (active)
22,CC(C)c1ccc(NC(=O)C2CC3CCC2C3)cc1 (stereo unspecified),21.5% (active)
23,CCOC(=O)c1sc2nc(N3CCOCC3)c3c(c2c1N)CCN(Cc1ccccc1)C3,0.1% (active)
24,COc1ccc(NC(=O)C(=O)NNC(=O)COc2ccc(Cl)cc2)c(OC)c1,15.6% (active)
25,Cn1sc(NC(=O)c2cccc(Cl)c2)nc1=O,-5.4% (inactive)
26,Cn1c(=O)[nH]c(=O)c2c1nc(CN1CCN(c3ccccc3F)CC1)n2CCCc1ccccc1,-12.9% (inactive)

row,Structure (SMILES),"activity change, less the hit threshold"
1,O=C(CSc1nc2ccccc2o1)NCc1n[nH]c(=O)c2ccccc12,-12.3% (inactive)
2,Cc1cc(C)c(-c2c(O)c3c(n(C)c2=O)CC(C)(C)CC3=O)c(C)c1,-18.3% (inactive)
3,COc1ccc(C)cc1NC(=O)C(=O)NNC(=O)c1ccco1,73.2% (active)
4,Cc1c(C)n(CCN(C)C)c2ccc(C(=O)OCCN(C)C)cc12,-12.7% (inactive)
5,CCOC(=O)c1c(CC(C)C)csc1NC(=O)c1ccccc1C(=O)O,-7.7% (inactive)
6,COc1cc2c(cc1OC)C(C)N(C(=S)NC(=O)c1ccccc1)CC2 (stereo unspecified),-10.9% (inactive)
7,Cc1cc(-c2ccccc2)[nH]c(=O)c1S(=O)(=O)c1ccccc1,-13% (inactive)
8,COc1ccc(N(CC(=O)N2CCN(Cc3ccccc3)CC2)S(C)(=O)=O)cc1OC,-16.5% (inactive)
9,C/C(=N\NC(=O)c1cc2ccccc2cc1O)c1cc2ccccc2o1,82% (active)
10,C/C(=C\C(=O)c1ccncc1)Nc1ccccc1O,-11.7% (inactive)
11,C/C(O)=C/c1nc2ccccc2[nH]c1=O,-16.5% (inactive)
12,C[n+]1ccccc1/C=C/c1c(F)cccc1F,-10.9% (inactive)
13,S=c1[nH]nc(Cc2ccc(Br)cc2)n1/N=C/c1ccc(Cl)cc1,-13.3% (inactive)
14,CCCOc1ccc(C(=O)NNC(=S)NC(=O)c2ccco2)cc1,-27.6% (inactive)
15,N#Cc1ccc(-c2nc3ccc(Br)cc3c(=O)n2O)cc1,17.3% (active)
16,CCN(CC)CCCN1C(=O)c2oc3ccccc3c(=O)c2C1c1cccs1 (stereo unspecified),12.9% (active)
17,CC(C)(C)NC(=O)CN(C(=O)CS(=O)CC(=O)Nc1ccc(F)cc1)c1cccc(F)c1 (stereo unspecified),-11.2% (inactive)
18,O=C(NC1CCCC1)C(c1ccncc1)N(Cc1ccccc1F)C(=O)c1csnn1 (stereo unspecified),-8.5% (inactive)
19,CCC1(C)Cc2c(sc3[nH]c(=S)n(Cc4ccccc4)c(=O)c23)CO1 (stereo unspecified),48.6% (active)
20,CCNC(=S)Nc1nc2c(cc1C(=O)OCC)CCCC2,6.4% (active)
21,O=C(NC(=S)Nc1ccccc1Cl)c1csnn1,71.3% (active)
22,Oc1c(Cl)cc(Cl)cc1/C=N/c1nccs1,32.3% (active)
23,COc1ccc(C(CC(=O)N2CCOCC2)c2c(O)cc(OC)cc2OC)cc1 (stereo unspecified),-14.7% (inactive)
24,COc1ccc2[nH]c3c(=O)n(CCN4CCOCC4)cnc3c2c1,-15.3% (inactive)
25,CC(Oc1ccc(Cl)cc1)/C(N)=N/O (stereo unspecified),-19.6% (inactive)
26,COc1ccc(/C=N/NC(=O)c2ccncc2)cc1CN1CCCc2ccccc21,-22.8% (inactive)

row,Structure (SMILES),"activity change, less the hit threshold"
1,CC1CCCCC1n1c(=S)[nH]c2ccccc2c1=O (stereo unspecified),6.6% (active)
2,COc1ccc(NC(=O)C(=O)NNC(=O)COc2ccc(OC)cc2)cc1,-24.3% (inactive)
3,CCN(CC)C(=S)NC(=O)c1ccc(Cl)cc1Cl,9% (active)
4,O=C(NNC(=O)c1ccc(Cl)cc1Cl)c1cnccn1,-19.5% (inactive)
5,O=C(N/N=C/c1ccccc1[N+](=O)[O-])c1ccc(CN2CCOCC2)cc1,-14.3% (inactive)
6,CN(C)/C(=N\S(=O)(=O)c1ccccc1)c1ccc(F)cc1,-9.6% (inactive)
7,NC(=O)C1CCN(C(=O)CC(c2ccccc2)c2ccccc2)CC1,-24% (inactive)
8,CCOc1ccc2nc(N3C(=O)/C(=C/c4ccc(Cl)cc4)NC3=S)sc2c1,-21.3% (inactive)
9,CCOC(=O)N1CCN(C(=O)CCn2c(=S)[nH]c3ccsc3c2=O)CC1,-2.5% (inactive)
10,Cn1c(NNC(=O)C(c2ccccc2)c2ccccc2)cc(=O)n(C)c1=O,-1.8% (inactive)
11,CC(C)(C)n1nnnc1C(c1cc2cc3c(cc2[nH]c1=O)OCCO3)N1CCSCC1 (stereo unspecified),-17.4% (inactive)
12,Cc1cc(C(=O)N/N=C/c2ccc(O)c([N+](=O)[O-])c2)n[nH]1,-19.6% (inactive)
13,CCC(=O)NC(=S)NNC(=O)c1ccccc1[N+](=O)[O-],-19.6% (inactive)
14,O=c1c(O)c(-c2ccc3c(c2)OCO3)oc2ccccc12,12% (active)
15,Cc1ccc(CN2CCN(/N=C/c3ccc(O)c(O)c3)CC2)cc1,-3.7% (inactive)
16,O=C(NC(=S)Nc1cc(C(F)(F)F)ccc1N1CCOCC1)c1ccco1,-11.4% (inactive)
17,CC1CCc2sc(-c3n[nH]c(=S)o3)cc2C1 (stereo unspecified),20.7% (active)
18,Cc1ccc(-n2c(=S)[nH]c3sc4c(c3c2=O)CCC4)cc1,0.2% (active)
19,O=C(CCSCCc1ccccn1)Nc1cccc([N+](=O)[O-])c1,-11.2% (inactive)
20,O=C1NCC(=O)N2C(c3ccccc3)c3[nH]c4ccccc4c3C[C@@H]12 (stereo partly specified),-11.9% (inactive)
21,Cc1ccc(C(=O)CC(=O)c2cc(Cl)ccc2O)cc1,-19.3% (inactive)
22,COc1ccc(C)cc1-n1nnnc1SCc1nc2ccccc2c(=O)[nH]1,-22% (inactive)
23,O=c1oc2ccccc2c2c1nc(C(F)(F)F)n2-c1ccccc1,-18.1% (inactive)
24,CCCCNC1=CC(=O)C(=O)c2ccccc21,-18.9% (inactive)
25,O=C(COC(=O)C1CCC(=O)N1)Nc1ccc(Oc2ccccc2)cc1 (stereo unspecified),-11% (inactive)
26,O=C(O)C[C@H]1c2cc(F)ccc2S(=O)(=O)N1C1CCCCC1,-10.2% (inactive)

row,Structure (SMILES),"activity change, less the hit threshold"
1,Cc1ccc(N=Cc2cc(Cl)cc(Cl)c2O)nc1,22.5% (active)
2,COc1ccc(N2CCN(C(=S)Nc3cccc(OC)c3)CC2)cc1,-8.3% (inactive)
3,Cc1cc(C)c(S(=O)(=O)c2ccccc2)c(OC(=O)c2c(F)cccc2Cl)n1,-22% (inactive)
4,O=C(O)C1CCN1C1CCCCC1 (stereo unspecified),-22.9% (inactive)
5,COC(=O)c1cc(S(=O)(=O)NCC2CCN(Cc3cc(C)ccc3C)CC2)c[nH]1,-11.5% (inactive)
6,O=[N+]([O-])c1cc(F)c2cccnc2c1O,6.4% (active)
7,COC(=O)c1c(NC(=O)C2CC=CCC2C(=O)O)sc(C)c1C (stereo unspecified),-12.3% (inactive)
8,Cc1ccc(Nc2nc(-c3ccncc3)cs2)cc1,-17.9% (inactive)
9,S=c1[nH]nc(Nc2ccc(Cl)cc2)s1,-19.3% (inactive)
10,O=C(NC(=S)Nc1cccc(Cl)c1N1CCCCC1)c1cccs1,-12.7% (inactive)
11,O=C(COc1ccc2ccccc2c1)NNC(=O)C(=O)Nc1ccccc1,47.2% (active)
12,CCOC(=O)c1nnn(CC(=O)Nc2cccc(F)c2)c1C(=O)OCC,-9.5% (inactive)
13,Cc1cc(=O)[nH]c(SCC(=O)Nc2ccccc2C#N)c1C#N,-14.5% (inactive)
14,Cc1ccc(-n2c(=O)c3cc4c(=O)n(-c5ccc(C)c(C)c5)c(=O)c4c(C(=O)c4ccc(C(=O)O)cc4)c3c2=O)cc1C,-9.5% (inactive)
15,CC(C)(C)c1ccc(/C=N/NC(=S)Nc2cccnc2)cc1,-14% (inactive)
16,O=[N+]([O-])C1=CC=C2C(=NC3(CCCCC3)N2O)C1=NC1CCCCC1,-27.4% (inactive)
17,COc1ccc(/C=C2\SC(c3ccc(C)cc3)=NC2=O)cc1OC,-17.7% (inactive)
18,O=C(Nc1ccccc1)N1CCSc2cc(Cl)ccc21,-9.1% (inactive)
19,O=c1cc(-c2ccccc2)cc(-c2ccccc2)n1O,57.6% (active)
20,CCOC(=O)Cc1nc2ccccc2o1,-2.9% (inactive)
21,C=CCN1C(=O)C(Cc2ccc(OCC)cc2)SC1=Nc1ccc(C(=O)O)cc1 (stereo unspecified),-15.5% (inactive)
22,O=C(Nc1nnc(SCC(=O)N2CCCCC2)s1)C1CCCCC1,-14.2% (inactive)
23,CC(C)(C)c1cc(CCC(=O)NCc2ccncc2)cc(C(C)(C)C)c1O,-15.7% (inactive)
